Assay outcomes: PubChem, The Scripps Research Institute Molecular Screening Center
CHO-K1 Ca antag – counter-screen for M1 antagonists: effect in parental CHO-K1 cells | inhibition, % at 3 µM | AID 602250 | ATP-induced calcium, Fluo-8 fluorescence | actives 0.6% (n = 360,000);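 active = inhibition above a per-plate cutoff, the plate's mean sample inhibition plus 3 SD, cut at about 24% in these data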;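 note: 0% = DMSO plus EC80 ATP and 100% = DMSO alone without ATP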
M1 ag – human M1 muscarinic receptor agonism; P11229; CHO-K1 hM1, Fluo-8 calcium fluorescence, agonist mode; 0% DMSO, 100% acetylcholine EC100; activation, % at 3 µM; actives 0.33% (n = 360,000); AID 588814;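 active = activation above the run's mean compound activation plus 3 SD, cut at about 16% in these data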;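 note: peak over basal fluorescence ratio within a 140 s kinetic read after compound addition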
Target sequence (P11229 whole entry, looked up): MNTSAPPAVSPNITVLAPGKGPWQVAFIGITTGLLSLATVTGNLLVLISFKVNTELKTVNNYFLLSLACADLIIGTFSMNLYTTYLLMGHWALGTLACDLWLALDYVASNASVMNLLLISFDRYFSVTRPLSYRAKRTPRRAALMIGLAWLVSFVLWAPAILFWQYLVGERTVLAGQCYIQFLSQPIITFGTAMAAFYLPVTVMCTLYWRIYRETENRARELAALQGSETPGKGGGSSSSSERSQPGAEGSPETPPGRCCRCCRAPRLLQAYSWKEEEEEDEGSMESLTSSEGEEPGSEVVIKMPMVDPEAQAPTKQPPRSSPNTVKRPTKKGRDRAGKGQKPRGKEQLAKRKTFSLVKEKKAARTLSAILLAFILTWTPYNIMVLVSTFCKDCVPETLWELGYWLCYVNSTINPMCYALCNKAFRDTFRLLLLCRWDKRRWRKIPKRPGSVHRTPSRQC
M1 ag parental – counter-screen for M1 agonists: effect in parental CHO-K1 cells; AID 602248; Fluo-8 calcium fluorescence; scaled to maximal ATP response, vehicle zero; actives 0.48% (n = 360,000); activation, % at 3 µM; in the data active = activation above about 15%;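 note: untransfected CHO-K1 host cells lacking M1 receptor as counterscreen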
CHRM1 PAM – potentiates human M1 receptor response to acetylcholine; P11229; CHO-K1 hM1, Fluo-8 calcium fluorescence, ACh EC20; 0% = ACh EC20, 100% = maximal ACh; activation, % at 3 µM; actives 0.088% (n = 360,000); in the data active = activation above about 19%, passing the limit was not always enough
CHO-K1 Ca PAM – nonselective activator or artifact in parental CHO-K1 calcium assay; ATP EC20, Fluo-8 calcium fluorescence; 0% at ATP EC20, 100% at ATP max; activation, % at 3 µM; actives 0.02% (n = 360,000);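 active = activation above the run cutoff, the mean activation of all test compounds plus 3 SD, cut at about 40% in these data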;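 note: peak over basal fluorescence ratio in a 140 s read after ATP addition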
CHRM1 antagonist – blocks human M1 muscarinic receptor; P11229; CHO-K1 hM1, Fluo-8 calcium fluorescence, ACh EC80 antagonist; inhibition, % at 3 µM; actives 1.3% (n = 360,000); AID 588852;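 active = percent inhibition above its own plate's cutoff, namely the mean of that plate's compound wells plus 3 SD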;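 note: peak over basal fluorescence ratio during 140 s after agonist addition; 0% = ACh EC80 plus DMSO and 100% = DMSO alone without agonist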
* marks the source's active call; other numbers are inactive results; . = not tested or not shown. Only some compounds are listed: those with a hit (about 2.3% of all), similar ones and a draw of the others.

SMILES	CHO-K1 Ca antag	M1 ag	M1 ag parental	CHRM1 PAM	CHO-K1 Ca PAM	CHRM1 antagonist
Cc1ccc(C(=O)OCc2nc3ccccc3s2)o1	3	-2	16*	5	5	-1
O=C(Oc1ccc2ccc(OC(=O)N3CCCCCC3)cc2c1)N1CCCCCC1	8	0	0	-6	-4	8
CCCNC(=O)C1(C)CCN(C(=O)c2ccc(F)c(Cl)c2)C1 (configuration not stated)	-3	-4	0	2	-8	2
CCOc1ccc(S(=O)(=O)Nc2nc3ccccc3nc2-n2ccc(=NC(=O)c3ccccc3C)cc2)cc1	25*	21*	24*	-9	-4	26
CCCCn1nc(C(=O)Nc2cc(C(F)(F)F)ccc2N2CCOCC2)ccc1=O	-1	-4	0	-2	1	6
COC(=O)c1cccnc1-n1c(=O)c2cccnc2n(Cc2ccc([N+](=O)[O-])cc2)c1=O	7	18*	1	4	-18	-9
OCC[C@@H]1C[C@H](O)[C@@H](O)[C@]2(OCc3ccccc32)O1	-4	-3	1	-1	-4	2
CCC1(c2ccc(C)cc2)NC(=O)N(C(C)C(=O)Nc2ccc(N3CCOCC3)cc2)C1=O (configuration not stated)	-16	-1	1	4	12	1
CCOC(=O)C1CCN(CCC(=O)Nc2cccc(Cl)c2C)CC1	-13	13	2	-7	0	-5
Cc1ccc2c(c1)CCCN2CC(=O)Nc1cc(S(=O)(=O)N2CCCC2)ccc1Cl	-14	-8	0	-5	-3	-9
COc1cccc(C(=O)C2CCCN(Cc3cn[nH]c3C3CCCCC3)C2)c1 (configuration not stated)	17	-13	0	-23	-12	27
CCC(c1ccc(O)cc1)C(CC)c1ccc(O)cc1 (configuration not stated)	7	-4	0	-13	5	-2
COc1ccc(C(C(=O)NCc2ccccc2)N(Cc2ccco2)C(=O)c2snc(C(N)=O)c2N)cc1 (configuration not stated)	8	1	7	-16	7	33*
O=C(CC[C@H]1O[C@@H](n2cnc3c(NC(=O)c4ccccc4)ncnc32)[C@H](O)[C@@H]1O)NCCCN1CCCC1=O	-22	0	0	-3	16	-14
CCOC(=O)c1ccc(N2CCN(c3cc(C)ccc3C)CC2)c(N)c1	-20	-8	1	0	-19	-4
Nc1ncnc2c1ncn2C1CCCO1 (configuration not stated)	-1	20*	0	-11	0	-17
CCC(NC(=O)c1cc(COc2cc(C)c(Cl)c(C)c2)on1)c1ccncc1 (configuration not stated)	3	13	17*	5	2	12
OC1c2cc(Br)ccc2N=C2CCCCCN21 (configuration not stated)	14	-5	0	-33	-11	78*
O=C1N(c2ccccc2)C[C@@H]2C[C@@H](c3cccs3)N3CCC[C@@]123	4	-9	0	-26	-15	90*
Cc1cccc(NC(=S)NC(=O)Cc2ccccc2)c1C	8	17*	11	7	-4	-4
COc1ccc(C(=O)NC(=S)Nc2ccc(CN3CCCCC3)cc2)cc1Cl	-10	-7	3	-22	17	29*
COc1ccc(C(=O)C2CCCN(C(=O)c3ccc4cc[nH]c4c3)C2)c(C)c1 (configuration not stated)	-3	0	2	2	4	-8
O=S(=O)(c1ccc(Cl)c(S(=O)(=O)N2CCCC2)c1)N1CCCC1	-13	-5	2	-2	8	38*
Oc1ccccc1-c1nnc(COc2ccc(Cl)cc2Cl)o1	44*	0	-1	3	-14	-7
Cc1ccc2nc(-c3ccc(F)cc3)c(CC3CCCCC3)n2c1	5	.	0	.	-8	.
SMILES	CHO-K1 Ca antag	M1 ag	M1 ag parental	CHRM1 PAM	CHO-K1 Ca PAM	CHRM1 antagonist
O=C(Nc1ccc(-c2noc(CCc3ccccc3)n2)cc1)c1cccnc1	20	1	7	-13	1	26*
Cc1ccc(C)n1CCN1CCN(CC(=O)Nc2ccc(S(N)(=O)=O)cc2)CC1	29*	-3	0	-5	-5	17
Cc1onc(-c2c(F)cccc2Cl)c1C(=O)OCC(=O)Nc1cccc(S(=O)(=O)N(C)C)c1	-4	-4	2	-2	-7	2
Cc1ccc(C(C)NC(=S)NCc2ccc(F)cc2)cc1C (configuration not stated)	-8	-2	7	-11	-2	10
Nc1cc(Cl)ccc1N1CCCCCC1	-13	-7	0	-2	-11	0
CC1CC2(CCCCC2)N2C(=O)C(=O)c3cccc1c32 (configuration not stated)	-13	17*	-1	7	18	-9
C/C(=N/OC(=O)c1c(-c2c(Cl)cccc2Cl)noc1C)c1cnccn1	-12	-8	3	-28	-7	77*
COc1ccccc1NC(=S)NCC1CCCO1 (configuration not stated)	24*	-3	-1	-2	-14	5
CCN1C(=O)[C@H]2[C@@H](c3ccc(-c4ccc(OC)cc4)c(OC)c3)N3CCCC[C@@]3(C(=O)OC)[C@H]2C1=O	-17	0	0	9	13	5
Cc1noc(C)c1COc1ccccc1C(=O)NC(C)c1ccc(F)cc1 (configuration not stated)	0	0	1	1	18	-3
Cc1nc2c(=O)[nH]c(=S)[nH]c2[nH]c1=O	-12	0	1	4	19	-10
COc1ccccc1N1CCN(C(=O)c2oc3c(c2C)C(=O)CC(C)(C)C3)CC1	28*	2	10	-14	-26	34
COc1ccc(OC)c(NC(=O)C2CCN(C(=O)C3CC(=O)N(c4ccc(C)cc4)C3)CC2)c1 (configuration not stated)	-23	-4	2	4	4	-12
CCOC(=O)C1CCCN(C(=O)C2CCN(C(=O)Nc3ccccc3)CC2)C1 (configuration not stated)	-10	1	1	8	21	-17
O=C1c2cccc3c([N+](=O)[O-])ccc(c23)C(=O)N1c1nccs1	21	-7	0	-14	-8	24*
CC(C)NC(=O)C1(C)CCCCN1Cc1ccc(OCc2ccccc2)cc1 (configuration not stated)	-6	-8	1	5	18	-1
CCN(CC)C1CCN(C(=O)c2cc(COc3ccc(-n4cncn4)cc3)on2)C1 (configuration not stated)	0	15	0	-8	6	42*
OC(c1cc(Cl)cc(Cl)c1)c1ncc(-c2cccc(F)c2)[nH]1 (configuration not stated)	-7	4	5	7	5	-10
Cc1sc2ncnc(N3CCC(C(=O)N(C)CC(=O)Nc4ccccc4Br)CC3)c2c1C	0	0	10	-10	4	35*
